Compound activity: PubChem BioAssay, The Scripps Research Institute Molecular Screening Center
In the library only some 3.5% were active in any assay of this set; here they are far more common.
FBW7 act: activators of human E3 ligase FBW7 | Q969H0 | AlphaScreen FBW7–phospho-cyclin E peptide binding, activator screen | normalized activity (activation), % at 26.1 µM | actives 0.13% (n = 650,000) | AID 1259310; in the data active = normalized activity above about 1.9%;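 note: purified mutant Fbw7 with reduced substrate affinity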
MITF inh: inhibitors of human MITF. O75030. AlphaScreen MITF homodimerization, bead proximity signal. inhibition, % at 2.6 µM. actives 0.91% (n = 650,000); in the data active = inhibition above about 50%
Target sequence (O75030 whole entry, looked up): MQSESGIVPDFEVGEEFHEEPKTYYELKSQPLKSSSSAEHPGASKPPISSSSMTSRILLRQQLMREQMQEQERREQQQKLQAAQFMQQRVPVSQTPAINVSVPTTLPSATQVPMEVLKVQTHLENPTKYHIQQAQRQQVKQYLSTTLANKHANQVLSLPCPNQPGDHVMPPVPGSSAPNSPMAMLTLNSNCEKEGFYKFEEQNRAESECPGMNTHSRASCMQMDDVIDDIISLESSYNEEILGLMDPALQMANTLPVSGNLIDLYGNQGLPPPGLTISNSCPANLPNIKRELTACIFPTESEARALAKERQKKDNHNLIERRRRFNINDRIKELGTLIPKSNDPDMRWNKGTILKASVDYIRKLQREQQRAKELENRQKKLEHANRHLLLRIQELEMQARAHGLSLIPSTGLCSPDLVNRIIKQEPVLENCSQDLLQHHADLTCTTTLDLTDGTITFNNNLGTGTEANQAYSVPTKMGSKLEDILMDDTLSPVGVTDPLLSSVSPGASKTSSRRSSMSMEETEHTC
GPR151 ag: activates the human receptor GPR151; PathHunter beta-arrestin GPR151 cells, luminescence; activation, % at 11.2 µM; actives 1% (n = 650,000); AID 1508602; in the data active = activation above about 4.9%
TEAD-YAP inh: TEAD-YAP interaction inhibition; HEK-TIYL cells, TEAD-Gal4/YAP UAS-luciferase luminescence; inhibition, % at 9.12 µM; actives 1.4% (n = 640,000); AID 1259422; in the data active = inhibition above about 32%
Hits are given with their value; . = inactive.

SMILES	FBW7 act	MITF inh	GPR151 ag	TEAD-YAP inh
COc1ccc2cc3c(N)nn(C(=O)c4ccccc4Cl)c3nc2c1	.	.	.	44.8
CC(=O)Nc1ccc(C(=O)OC(C)C(=O)c2ccc(C)cc2)cc1 (configuration not stated)	.	.	.	.
CCCCc1ccc(NC(=O)c2ccccc2)cc1	.	.	.	.
CCCC(=O)N(c1ccc2oc(C)c(C(=O)OCC)c2c1)S(=O)(=O)c1ccc2ccccc2c1	.	.	.	.
COc1cccc(Nc2nc(-c3cc(OC)c(OC)c(OC)c3)nc3ccccc23)c1	.	.	.	37
COc1ccc(C(=O)Nc2ccccc2C(=O)NC(C(=O)N2CCCCCC2)C(C)C)cc1 (configuration not stated)	.	.	.	.
CC(=O)Nc1ccc(NC2=C(N3CCOCC3)C(=O)c3ccccc3C2=O)cc1	.	.	.	.
COc1cccc2cc(-c3csc(N)n3)c(=O)oc12	.	.	.	49
CCCNC(=O)Cn1cnc2sc(C(=O)NCCCOC)c(C)c2c1=O	3.2	.	.	.
Cc1ccc(/C=C2\SC(=S)N(CCCC(=O)OCCN(C)C)C2=O)cc1	.	.	.	92.8
N#CC1=C(N)Oc2cc(N)ccc2C1c1ccc(Br)cc1 (configuration not stated)	.	.	.	.
Cc1sc(NC(=O)c2ccccc2)c(C(=O)NCCOCCO)c1C	.	.	.	.
COc1ccc(-c2nc(Nc3ccc(N4CCOCC4)cc3)c3ncn(-c4ccccc4)c3n2)cn1	.	.	.	34.1
CCNC(=O)CSc1nc2ccccc2s1	.	.	.	.
CCOC(=O)c1c(NC(N)=O)sc2c1CCCC2	.	.	.	.
COC(=O)c1ccc(-c2nc3cc(Cl)c(N)cc3s2)cc1	.	.	.	47
Cc1ccc(CN(C)S(=O)(=O)c2ccc3ccccc3c2)cc1	.	.	.	.
Cc1ncn(-c2ccc(Nc3nccc(-c4ccc(C#N)c(N5CCC(O)CC5)c4)n3)cc2)n1	.	.	.	69
CCCCN(C)CC(=O)Nc1cc(N(C)C)nc2ccccc12	.	.	.	.
O=C(Nc1nnc(-c2ccccc2)o1)c1ccc([N+](=O)[O-])o1	.	.	.	.
CN1Cc2cc(Br)ccc2NC1=O	.	.	.	.
